In PubChem BioAssay (NCATS):
Values without a mark were called inactive. Activity calls are given as the source filed them. Calls follow the shape of the dose curve; as a rule, active = well fitted inhibition curve with a large enough effect; inconclusive = small, poorly fitted or top-dose-only effect; inactive = no such curve, though single readings can be large or run the other way.

Test: qHTS assay for measurement of the activity of small molecule inhibitors on Zika virus induced Caspase-3 activity in human astrocytoma cells (AID 1224859);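 also: plate controls were ZIKV-infected untreated cells for no effect and uninfected cells for full effect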
Conditions: SNB-19 ZIKV-induced caspase-3/7, luminescence, 6 h; series mostly up to 45.7 µM; activity change, negative = inhibition: at the top concentration
How it was run: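 SNB-19 astrocytoma cells, 250/well, pretreated 1 h with compounds, then Zika virus at 2 FFU/cell for 6 h at 37 C; Caspase-Glo 3/7 luminescence after 30 min; percent inhibition normalised to uninfected and infected controls.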

| SMILES | activity change, negative = inhibition | Potency |
| --- | --- | --- |
| CN(C)Cc1cccc(N=C(c2ccccc2)c2c(O)[nH]c3cc(C(=O)N(C)C)ccc23)c1 | 35.2% |  |
| CC(C)C(=O)Oc1ccc(CO)cc1[C@H](CCN(C(C)C)C(C)C)c1ccccc1 | -17.7% |  |
| N#CC(=C(N)Sc1ccccc1N)C(C#N)=C(N)Sc1ccccc1N | -2.98% |  |
| CN(C)c1cc(NC(=O)CNC(C)(C)C)c(O)c2c1C[C@@H]1C[C@H]3[C@H](N(C)C)C(=O)C(C(N)=O)=C(O)[C@@]3(O)C(=O)C1=C2O | -12% |  |
| C[N+](C)(C)CC(=O)O | 13.9% |  |
| CCCCCNC(=O)N1CCC(CN(Cc2ccc(Cl)cc2)Cc2ccc([N+](=O)[O-])s2)C1 (configuration not stated) | -18% |  |
| COc1ccc(C2Sc3ccccc3N(CCN(C)C)C(=O)C2OC(C)=O)cc1 (configuration not stated) | 21% |  |
| Clc1ccc(C(c2ccc(Cl)cc2)n2cc[n+](CC(OCc3ccc(Cl)cc3Cl)c3ccc(Cl)cc3Cl)c2)cc1 (configuration not stated) | 1.87% |  |
| CC=CC[C@@H](C)C(=O)[C@H]1C(=O)N[C@@H](C(C)C)C(=O)N(C)CC(=O)N(C)[C@@H](CC(C)C)C(=O)N[C@@H](C(C)C)C(=O)N(C)[C@@H](CC(C)C)C(=O)N[C@@H](C)C(=O)N[C@H](C)C(=O)N(C)[C@@H](CC(C)C)C(=O)N(C)[C@@H](CC(C)C)C(=O)N(C)[C@@H](C(C)C)C(=O)N1C | -14.2% |  |
| CCn1cc(C(=O)O)c(=O)c2ccc(C)nc21 |  | inactive |
| O=C(NOCC(O)CO)c1cc(Br)c(F)c(F)c1Nc1ccc(I)cc1F (configuration not stated) | -7.46% |  |
| O=c1cc(-c2ccccc2)oc2cc(O)c(O)c(O)c12 | -18.7% |  |
| O=C(CCc1ccc(O)cc1)c1c(O)cc(O)cc1O[C@@H]1O[C@H](CO)[C@H](O)[C@H](O)[C@H]1O | -25.3% |  |
| O=C(Nc1ccccc1Br)N[C@@H]1CCN(c2ccc(C(F)(F)F)cn2)C1 | 29.6% |  |
| Cc1ccc(C(=O)Nc2cccc(C(F)(F)F)c2)cc1Nc1nc(-c2cccnc2)nc2c1cnn2C | 285% |  |
| Nc1nc(F)nc2c1ncn2[C@@H]1O[C@H](COP(=O)(O)O)[C@@H](O)[C@H]1O | -1.67% |  |

| SMILES | activity change, negative = inhibition | Potency |
| --- | --- | --- |
| Cc1nc(N)sc1-c1ccnc(Nc2ccc(N3CCOCC3)cc2)n1 | -10.4% |  |
| CO[C@H]1C[C@@H]2CC[C@@H](C)[C@@](O)(O2)C(=O)C(=O)N2CCCC[C@@H]2C(=O)O[C@H]([C@@H](C)C[C@@H]2CC[C@H](O)[C@H](OC)C2)CC(=O)[C@H](C)C=C(C)[C@@H](O)[C@@H](OC)C(=O)[C@H](C)C[C@H](C)C=CC=CC=C1C | 18.9% |  |
| CC1(C)CCC2=C(O1)c1ccccc1C(=O)C2=O |  | inactive |
| O=C(O)C=Cc1ccc(O)c(O)c1 | -12.3% |  |
| CC(C)(C)c1ccc(C(O)CCCN2CCC(C(O)(c3ccccc3)c3ccccc3)CC2)cc1 (configuration not stated) |  | inactive |
| CO[C@H]1C(=O)[C@]2(C)[C@@H](OC)C[C@H]3OC[C@@]3(OC(C)=O)[C@H]2[C@H](OC(=O)c2ccccc2)[C@]2(O)C[C@H](OC(=O)[C@H](O)[C@@H](NC(=O)OC(C)(C)C)c3ccccc3)C(C)=C1C2(C)C | -6.33% |  |
| C[C@@H]1CCN(C(=O)CC#N)C[C@H]1N(C)c1ncnc2[nH]ccc12 | 50.2% |  |
| CC[C@@H]1C=C(C)C[C@H](C)C[C@H](OC)[C@H]2O[C@@](O)(C(=O)C(=O)N3CCCC[C@@H]3C(=O)O[C@H](C(C)=C[C@@H]3CC[C@H](Cl)[C@H](OC)C3)[C@H](C)[C@@H](O)CC1=O)[C@H](C)C[C@H]2OC | 23.3% |  |
| CCCCCN(C)CCC(O)(P(=O)(O)O)P(=O)(O)O | 13.6% |  |
| CCOC1OC(=O)C[C@H]1NC(=O)[C@@H]1CCCN1C(=O)[C@@H](NC(=O)c1ccc(N)c(Cl)c1)C(C)(C)C (some centres not stated) | 23.7% |  |
| CC(=Cc1ccccc1)C=C1SC(=S)N(CC(=O)O)C1=O | 13.9% |  |
| C=C1C(=O)[C@@]23C(CC[C@@H]1[C@H]2O)[C@@]12CO[C@]3(O)[C@@H](O)[C@@H]1C(C)(C)CC[C@@H]2O (some centres not stated) | 102% |  |
| O=c1cc(-c2ccc(O)cc2)oc2cc(O)cc(O)c12 | -19.1% |  |
| Nc1ncnc2c1ncn2[C@@H]1O[C@@H](CO)[C@H](O)[C@H]1O | 22.8% [at 20.5 µM] |  |
| NS(=O)(=O)c1cccc2c1C(=O)c1cccc(O)c1C2=O | 33.1% |  |
| CC[C@@]1(O)C[C@H](O[C@H]2C[C@H](N(C)C)[C@H](O[C@H]3C[C@H](O)[C@H](O[C@H]4CCC(=O)[C@H](C)O4)[C@H](C)O3)[C@H](C)O2)c2c(cc3c(c2O)C(=O)c2c(O)cccc2C3=O)[C@@H]1C(=O)OC | 14% |  |
